High-throughput results deposited in PubChem BioAssay by Broad Institute.
A selection follows.
aSyn UTR act: Activators via SNCA 5'UTR binding, MLPCN; 300,000 compounds, 7.1% hits; AID 1814; activity score, % (tested at 7.5 µM), hits read low; alpha-synuclein 5'UTR reporter, activators screen; in the data active means activity score below about -60%
* = called active by the depositor.

SMILES	aSyn UTR act
COc1ccc2c(CC(=O)Nc3ncc(C)s3)coc2c1	-133.2*
O=C(Nc1ccc(S(=O)(=O)NCc2ccco2)cc1)c1ccc2ccccc2n1	-65.7*
Cn1c2ccccc2c(=O)c2cc(C#Cc3ccccn3)ccc21	-127.0*
COc1ccc(C(=O)Nc2nc3ccc(OC)cc3s2)cc1	-276.6*
Cc1ccc(-c2cc(C(=O)Nc3nn[nH]n3)c3ccccc3n2)cc1	-69.0*
Cc1ccc(C(=O)/C=C/c2ccc3ncccc3c2)cc1	-67.6*
CC(C)Oc1ccc(CSc2ncn[nH]2)cc1	-83.8*
Cc1cc(C(=O)Nc2cccc3cccnc23)ccc1[N+](=O)[O-]	-105.5*
Cc1nc(-c2ccccn2)sc1C(=O)Nc1ccc(F)cc1F	-127.5*
O=C(N/N=C1\C(=O)c2cccc3cccc1c23)c1ccc(O)cc1	-136.6*
COc1ccc(-n2cccc2/C=C2/NC(=O)N(c3cccc(Cl)c3)C2=O)cc1	-143.2*
Cc1ccc(SCC(=O)c2ccc[nH]2)cc1	-126.5*
COc1ccccc1-c1cc(C(=O)Nc2cc(C)on2)no1	-146.1*
CCOC(=O)CNC(=O)c1sc(NC(=O)c2ccccc2F)nc1C	-150.9*
CCc1ccc(-n2cc(-c3ccc([N+](=O)[O-])cc3)[nH]c2=S)cc1	-108.2*
CN1CCc2nc(NC(=O)c3cccc(OC(F)F)c3)sc2C1	-66.7*
Cc1ccc(NC(=O)c2ccc(OC(=O)COc3ccc(Cl)c(C)c3)cc2)cc1	-115.3*
N=c1oc2cc(O)ccc2cc1C(=O)Nc1nc2ccccc2s1	-187.6*
CCOC(=O)c1c(C)c(C(=O)O)n(C)c1C	32.2
CCCCCOC(=O)NCC(O)c1ccccc1 (stereo not given)	-127.9*
COc1ccccc1OCC#CCSc1ncccn1	-80.6*
Cc1cccc(-n2ccnc2SCC(=O)Nc2nccs2)c1	-132.4*
CCN(C(=O)c1cccs1)c1nc(-c2ccc(OC)cc2)cs1	-130.5*
COc1ccc2c(c1)CC/C2=N\OC(=O)c1cccc(C)c1	-229.7*
COC(=O)c1ccc(COc2ccc(C(C)(C)C)cc2)o1	-166.9*
SMILES	aSyn UTR act
CC(=O)Oc1ccc(C(=O)Cc2ccc3ccccc3n2)c(O)c1C	-143.3*
COC(=O)CCCNC(=O)c1ccc2oc(CCCc3ccccc3)nc2c1	-62.1*
CC1c2cc3c(cc2CCN1C(=O)c1cccc(Cl)c1)OCCCO3 (stereo not given)	-64.6*
Cc1ccc(C(=O)NC(=S)NCC2CCCO2)cc1 (stereo not given)	-147.0*
Cc1c(C(=O)Oc2ccc(-c3cnc4ccccc4n3)cc2)cccc1[N+](=O)[O-]	-108.0*
Cc1ccc(O)c(-c2cc(C(=O)Nc3cccnc3)[nH]n2)c1	-166.2*
COC(=O)c1ccc2nc(-c3ccc4c(c3)OCO4)cn2c1	95.2
Cc1cccc(Nc2ccc([N+](=O)[O-])cn2)c1	-87.2*
Cc1cc(-c2nc3ncccc3o2)ccc1N	-111.0*
O=C(NCc1cccnc1)/C(=C\c1ccc(-c2ccc(Br)cc2)o1)S(=O)(=O)c1ccccc1	-138.4*
CCCC(=O)NC(c1ccc(OC)cc1)c1ccc2cccnc2c1O (stereo not given)	129.2
CCn1cnc2cc(NCc3ccccc3Cl)ccc21	-87.1*
COc1ccc(/C=C2\SC(=O)N(CCC(=O)N(C)C3CCS(=O)(=O)C3)C2=O)cc1 (stereo not given)	-83.9*
CC(C)COc1ccc(C(=O)Nc2ccccc2[N+](=O)[O-])cc1	-212.3*
O=c1/c(=C/c2ccccn2)sc2nc3ccccc3n12	-173.8*
COc1ccc(N=Nc2n(C)c3ccccc3[n+]2C)cc1	103.3
COC(=O)C1C(=O)C=C(Nc2ccc(F)cc2F)CC1c1ccccc1 (stereo not given)	-113.5*
Cc1cccc(/C=N/NC(=O)Cc2cccs2)c1	-73.8*
CCn1c(C)csc1=NC(=O)c1ccccc1O	-249.5*
Cc1ccnc(NCc2cc(C)ccc2O)c1	-69.1*
Fc1ccc(-c2csc(N3CCSCC3)n2)cc1	-62.7*
CCSc1nnc2ccc(-c3ccc(OC)c(OC)c3)nn12	61.7
Cc1cccc(-c2noc(CSc3ccccc3)n2)c1	-169.6*
Clc1ccc(-n2ncc3c(NCC4CCCO4)ncnc32)cc1 (stereo not given)	-89.0*
Cc1ccc(C(=O)OCC(=O)c2cc(C)n(CC3CCCO3)c2C)cc1 (stereo not given)	-160.7*
SMILES	aSyn UTR act
COc1ccc(Cc2nnc(NC(=O)c3ccco3)s2)cc1	-62.1*
COc1ccc(NC(=O)c2ccc(OC(F)F)cc2)cc1Cl	-167.5*
C/C(=N\N1CCN(Cc2ccccc2)CC1)c1ccco1	-80.4*
O=C(Nc1cccnc1)c1ccc(N2CCCC2)c([N+](=O)[O-])c1	-87.1*
CCOc1ccccc1/C=N/Nc1ccccc1[N+](=O)[O-]	-303.8*
CCOC(CNC(=O)c1ccc2nc(N3CCC(C)CC3)sc2c1)OCC	-179.6*
Cn1c(C(=O)NC2CCCCC2)cc2c(=O)n3ccccc3nc21	-134.4*
C/C(=C/c1oc2ccc(O)cc2c1[N+](=O)[O-])N(C)C	-95.6*
Cc1ccc(Nc2nc(COC(=O)COc3ccc(C=O)cc3)cs2)cc1	-107.4*
